In the library only some 21% were active in any assay of this set; here they are far more common.
ELG1 repair inh – inhibitors of ELG1-dependent DNA repair in HEK293T cells; HEK293T ELG1-luciferase reporter, luminescence, 16 h; DNA damage induced by 5-fluorouridine; Potency, µM (doses to about 46.1 µM), inactives show top-dose activity change, negative = inhibition, usual class: inhibitors; hit rate 2.3% among 330,000; further: potency means the concentration at half of the fitted maximal effect; nearly all actives have a fitted effect of over 55% in size
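Overnight (16 hr) co-exposure of 2,000 cells/well to 5-fluorouridine and compound at 37 °C preceded detection. Luciferase was quantified via ONE-Glo luminescence; loss of signal denotes inhibition.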
IL1B secr inh – blocks inflammasome-driven IL-1 beta release. THP-1 LPS/ATP IL-1B secretion, AlphaLISA, 16 h; hits give low values. activity change, % at 57.5 µM. hit rate 4.7% among 360,000. AID 743279; in the data active means activity change below about -50%; inconclusive means mostly about -30% to -49%
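Secreted IL-1B measured by AlphaLISA bead assay after 16 h compound exposure of THP-1 cells; compounds (final up to 57.5 uM) added 1 h before LPS (250 ng/mL) and ATP (1.25 mM) stimulation; lower signal means less secretion.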
RORg inh – blocks mouse ROR gamma transcriptional activity; Potency, µM (titrated, usually from 53.6 µM), without a hit: at the highest dose activity change, negative = inhibition, actives largely listed as inhibitors; hit rate 5.4% among 310,000; Drosophila S2 Gal4-RORgamma UAS-luciferase reporter, 20 h; P51450; further: potency means the concentration at half of the fitted maximal effect; nearly all actives have a fitted effect of over 60% in size
Target sequence (P51450 whole entry, looked up, the tested form may be a part): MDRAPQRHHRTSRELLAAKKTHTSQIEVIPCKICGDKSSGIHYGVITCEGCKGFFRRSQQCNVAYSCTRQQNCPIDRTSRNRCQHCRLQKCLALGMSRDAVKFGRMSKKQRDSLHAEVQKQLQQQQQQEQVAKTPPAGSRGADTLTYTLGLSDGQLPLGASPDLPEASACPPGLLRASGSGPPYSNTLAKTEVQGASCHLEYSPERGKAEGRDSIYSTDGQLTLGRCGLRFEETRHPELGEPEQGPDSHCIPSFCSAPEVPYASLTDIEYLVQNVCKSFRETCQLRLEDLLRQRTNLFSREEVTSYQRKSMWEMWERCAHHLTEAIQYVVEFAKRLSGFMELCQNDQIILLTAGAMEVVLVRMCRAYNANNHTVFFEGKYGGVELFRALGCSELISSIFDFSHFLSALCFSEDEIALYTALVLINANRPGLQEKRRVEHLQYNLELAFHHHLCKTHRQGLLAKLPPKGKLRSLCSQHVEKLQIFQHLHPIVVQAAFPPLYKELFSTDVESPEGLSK
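A Gal4/UAS one-hybrid system in insect cells: metallothionein-promoter Gal4–ROR gamma fusion plus Photinus luciferase reporter. Copper sulfate 700 uM final, 20 hr ambient incubation, luminescent detection after 10 min with reagent.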
DT40 TDP1 CPT – growth inhibition of DT40 Tdp1-/-;hTDP1 cells with camptothecin (screen for TDP1 inhibitors); hit rate 12% among 420,000; chicken DT40 Tdp1-/-;hTDP1 cells + 20 nM CPT, ATP luminescence, 48 h; Potency, µM (highest dose often 46.2 µM), without a hit: top-dose activity change, negative = growth inhibition, actives largely listed as inhibitors; further: potency means the concentration at half of the fitted maximal effect; nearly all actives have a fitted effect of over 55% in size
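Chicken DT40 Tdp1-/- cells complemented with human TDP1, 400 cells/well, exposed to compounds plus 20 nM camptothecin for at least 48 h at 37 C; viability read as ATP content by CellTiter-Glo luminescence.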
TDP1 cell noCPT – qHTS for Inhibitors of human tyrosyl-DNA phosphodiesterase 1 (TDP1): qHTS in cells in absence of CPT; hit rate 15% among 420,000; Potency, µM (top dose mostly 46.2 µM), for inactives: at the highest dose activity change, negative = growth inhibition, actives largely listed as inhibitors; DT40 Tdp1-/- hTDP1 cells, no CPT, ATP luminescence, 48 h; AID 686978, 2013; further: potency means the concentration at half of the fitted maximal effect; nearly all actives have a fitted effect of over 55% in size
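DT40 Tdp1-/-;hTDP1 cells, no CPT (DMSO vehicle only), 400 cells/well; compounds pin-transferred; ≥48 hr, 37 °C; CellTiter-Glo 30 min RT dark, luminescence read.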
VP16 counter – counter-screen for ROR gamma inhibitors: Gal4-VP16 reporter | Drosophila S2 Gal4-VP16 UAS-luciferase, luminescence, 20 h | Potency, µM (series often up to 53.6 µM), without a hit: top-dose activity, negative = inhibition, most hits filed as inhibitors | hit rate 3.5% among 310,000 | AID 2546;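 further: Gal4-VP16 expression switched on by copper sulfate through the metallothionein promoter; potency means the concentration at half of the fitted maximal effect; nearly all actives have a fitted effect of over 50% in size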
* = called active by the depositor; ? = inconclusive; . = no result given; [ ] = another dose, or the depositor's remark. Unless noted, the call rests on the fitted dose curve; in most records, active means well fitted curve in the direction sought with a large enough effect; inconclusive means small, poorly fitted or top-dose-only effect, or another doubt; inactive means no such curve, though single readings can be large; an effect the other way counts as inactive or inconclusive. On the % scale 0 is the no-effect control and ±100 the full control effect.

SMILES	ELG1 repair inh	IL1B secr inh	RORg inh	DT40 TDP1 CPT	TDP1 cell noCPT	VP16 counter
O=C(N/N=C/c1cccc(Br)c1)c1ccc(Br)cc1	?	-14.3	?	-11.9%	-19.1%	0.7%
CCOC(=O)c1oc2ccccc2c1CN1CCN(c2ccccc2)CC1	-19.1%	-5.6	0.2%	?	18.4µM*	-7.3%
C[C@H](CO)N1C[C@H](C)[C@@H](CN(C)C(=O)Nc2ccc3c(c2)OCO3)Oc2c(NC(=O)c3ccncc3)cccc2C1=O	-10.0%	-4.1	.	13.6%	2.1%	.
O=C(COC(=O)c1cccc(S(=O)(=O)N2CCOCC2)c1)NC1CCCCC1	.	-2.2	.	-15.7%	-4.7%	.
CC1=C(c2ccc(Cl)cc2)S(=O)(=O)N=C1N1CCC(C(=O)NCCc2ccco2)CC1	.	.	.	0.1%	?	.
C/C(=N\NC(=O)c1ccccc1)c1ccccc1F	?	-7.1	-32.0%	9.9%	9.6%	-18.9%
Cc1ccc2nc3[nH]c(=O)[nH]c(=O)c3c(N)c2c1	.	-6.4	.	?	8.2µM*	.
CCOC(=O)c1ccccc1NC(=O)/C=C/c1cc(OC)c(OC)c(OC)c1	?	-6.6	-14.0%	-20.1%	6.51µM*	5.9%
CC(C)(C)c1ccc(Cn2c(=O)cnc3ccccc32)cc1	-10.6%	29.7	22.4µM*	16.4µM*	16.4µM*	?
Cc1ccc2c(c1)NC(=O)C(CC(=O)Nc1ccccc1Cl)O2 (stereo not drawn)	.	.	.	-17.5%	-26.6%	.
CCOc1cc2[nH]c(=O)n(CCCCC(=O)N3CCN(c4ccc(OC)cc4)CC3)c(=O)c2cc1OCC	.	.	.	16.4µM*	9.2µM*	.
CCN(CC)CCOCCOc1cc(C)c(Cl)c(C)c1	-3.9%	-4.3	-12.9%	23.1µM*	17.8µM*	-3.4%
COc1cc(/C=C/[N+](=O)[O-])ccc1OC(=O)/C=C/c1ccc(F)cc1	24.1%	?	-17.5%[1.91 µM]	3.26µM*	2.31µM*	?
O=C(Nc1cnc(N2CCN(c3ccccc3)CC2)c(C(=O)O)c1)c1cccs1	.	.	.	2.7%	-20.6%	.
O=C(NC(=S)N1CCCCC1c1cccnc1)c1ccc(F)cc1 (stereo not drawn)	0.8%	-2.7	0.891µM*	-2.2%	12.9%	2.51µM*
Cc1cccc(C)c1OCC(=O)NNC(=O)c1ccoc1C	-2.9%	1.9	-1.5%	-9.7%	-1.2%	-5.4%
CCC[C@H](NC(C)=O)C(=O)N[C@H]1CC(=O)ONCCCC[C@@H](C(N)=O)NC(=O)[C@H](Cc2c[nH]c3ccccc23)NC(=O)[C@H](CCCN=C(N)N)NC(=O)[C@@H](Cc2ccc3ccccc3c2)NC(=O)[C@H](Cc2cnc[nH]2)NC1=O	.	.	1.9%	.	.	7.3%
CCOC(=O)C1C(C(=O)OC)=C(C2=CCCCC2)c2ccccc2N1S(=O)(=O)C(F)(F)F (stereo not drawn)	18.3µM*	25.0	27.0%	?	?	-9.1%
CC(=O)N1c2ccccc2CC1C(=O)N1CCN(c2ccccc2F)CC1 (stereo not drawn)	.	.	.	?	-4.2%	.
Cc1oc(C(C)(C)C)cc1-c1cc(NC(=O)c2ccc([N+](=O)[O-])cc2)n[nH]1	22.8%	-63.3*	?	?	?	-10.9%
CCOc1ccc(S(=O)(=O)N2CCCC(C(=O)NCc3ccccn3)C2)cc1Cl (stereo not drawn)	-3.8%	-26.1	.	?	16.4µM*	.
CCc1cccc(N=c2c([N+](=O)[O-])nn(-c3ccc4c(c3)OCCO4)n2O)c1	-6.2%	0.0	-2.6%	1.84µM*	3.26µM*	?
O=C(N/N=C\c1cccc(OC(=O)c2ccco2)c1)c1ccc2c(c1)OCO2	?	-16.9	14.1µM*	?	?	6.31µM*
C/C(Cn1cnc([N+](=O)[O-])n1)=N\NC(=O)c1ccc(F)cc1	?	-0.1	-42.6%	6.8%	-16.4%	-9.2%
Cc1ccc(S(=O)(=O)N2CCN(C(=O)c3sccc3-c3ccccc3)CC2)cc1	0.0%	0.0	10.2%	?	18.4µM*	-2.0%
SMILES	ELG1 repair inh	IL1B secr inh	RORg inh	DT40 TDP1 CPT	TDP1 cell noCPT	VP16 counter
O=c1cnc2ccccc2n1Cc1ccc(Br)cc1	5.2%	3.8	?	5.2%	?	19.2%
CC(C)(C)NC(=O)CSc1ncnc2c1nnn2Cc1ccccc1Cl	-11.6%	-60.3*	?	?	?	-13.5%
Cc1cc(C)cc(-n2c(C)nc3cc(C(=O)NCc4ccccc4Cl)ccc32)c1	.	.	.	1.6%	?	.
CC(C)CCn1c(=O)c2ccccc2n2c(CN(C)Cc3ccccc3)nnc12	?	-23.0	-25.2%	23.1µM*	16.4µM*	-3.6%
Oc1ccc(N2CCN(C(c3cccnc3)c3nnnn3Cc3ccccc3)CC2)cc1 (stereo not drawn)	-28.5%	5.4	24.6%	?	18.4µM*	16.5%
S=C(Nc1cc(Cl)ccc1Oc1ccccc1)N1CCN(c2ccccn2)CC1	-14.2%	-79.0*	11.2µM*	?	?	?
Cc1ccc(CNC(=O)c2ccc(NC(=O)c3nsc4ccccc34)cc2)cc1	.	.	.	10.3%	-15.0%	.
COc1ccc(C(=O)N2CCCC(c3nc(-c4ccc(OC)c(OC)c4)no3)C2)c(OC)c1 (stereo not drawn)	?	0.0	34.8%	?	?	1.8%
CC(C)c1cnc2c(c1SCC(=O)O)c(=O)n(C)c(=O)n2C	.	.	.	0.6%	6.3%	.
O=C(NC1CCCCCC1)c1c2c(nc3ccccc13)CCN(Cc1ccccc1)C2	?	-2.6	23.2%	18.4µM*	29.1µM*	-2.0%
CCOC(=O)Nc1ccc2c(CN3CCN(S(=O)(=O)c4ccccc4)CC3)cc(=O)oc2c1	?	-13.2	?	13µM*	?	-4.6%
Cc1ccc(CNC(C)(C)CO)cc1	4.5%	16.0	3.1%	-2.7%	?	0.9%
Cc1nc(-c2ccc(S(=O)(=O)N(C)Cc3ccccc3)cc2)co1	.	.	.	25.9µM*	20.6µM*	.
COc1ccc(NC(=O)C(=O)NCCc2csc(-c3ccc(Cl)cc3)n2)cc1	.	.	.	-15.8%	-12.3%	.

Bioassay records as filed in PubChem BioAssay.
